According to PubChem BioAssay (NCATS):
Inconclusive results are not listed. Where a call stands in place of a potency, no number is given. The source made the active and inactive calls. Unless noted, the call rests on the fitted dose curve; in most records, active means well fitted curve in the direction sought with a large enough effect; inconclusive means small, poorly fitted or top-dose-only effect, or another doubt; inactive means no such curve, though single readings can be large; an effect the other way counts as inactive or inconclusive. Residues, ends and D or L forms follow the SMILES beside them. *: point of attachment. Cbz = O=C(OCc1ccccc1)*

Tests used:
[1] = biological target: Transient receptor potential cation channel subfamily V member 1 (Homo sapiens) (UniProt Q8NER1); test: HTS Assay for Compounds that Act as Enhancers of the Vanilloid Receptor 1 (AID 488979)
Transient receptor potential cation channel subfamily V member 1 (Homo sapiens), sequence (Q8NER1 whole entry, looked up): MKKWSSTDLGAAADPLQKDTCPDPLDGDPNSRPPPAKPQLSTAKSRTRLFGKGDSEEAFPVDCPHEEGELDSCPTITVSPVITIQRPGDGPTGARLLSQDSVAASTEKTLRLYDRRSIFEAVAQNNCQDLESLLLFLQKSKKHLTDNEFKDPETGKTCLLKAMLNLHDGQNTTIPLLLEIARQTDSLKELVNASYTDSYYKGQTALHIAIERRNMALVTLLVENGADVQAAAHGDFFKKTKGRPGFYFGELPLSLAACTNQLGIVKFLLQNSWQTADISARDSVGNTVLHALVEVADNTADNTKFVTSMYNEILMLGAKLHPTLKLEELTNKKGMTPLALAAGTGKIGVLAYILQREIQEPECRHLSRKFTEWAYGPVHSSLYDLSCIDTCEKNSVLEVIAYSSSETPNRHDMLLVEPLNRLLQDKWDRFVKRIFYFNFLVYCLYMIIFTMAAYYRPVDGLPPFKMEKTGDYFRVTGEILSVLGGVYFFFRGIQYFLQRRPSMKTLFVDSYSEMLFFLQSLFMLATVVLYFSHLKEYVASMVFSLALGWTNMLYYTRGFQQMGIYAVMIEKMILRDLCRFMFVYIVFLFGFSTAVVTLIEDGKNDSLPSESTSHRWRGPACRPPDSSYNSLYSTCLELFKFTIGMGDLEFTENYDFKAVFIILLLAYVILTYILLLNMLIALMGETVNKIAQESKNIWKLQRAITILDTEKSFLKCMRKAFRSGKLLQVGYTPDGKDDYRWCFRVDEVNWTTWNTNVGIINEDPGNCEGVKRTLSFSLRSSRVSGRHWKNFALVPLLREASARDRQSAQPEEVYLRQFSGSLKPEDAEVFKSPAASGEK
Summary of the method: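 TRPV1-expressing cells loaded with Fluo-8 calcium dye; compounds added and calcium influx read kinetically for 3 min (agonist phase), then capsaicin at EC20 added and read 2 min more for enhancement. Fluorescence ex 480/em 520 nm.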

[2] = biological target: Thyrotropin receptor (Homo sapiens) (UniProt P16473); test: qHTS Assay for Antagonists of the Thyroid Stimulating Hormone Receptor (AID 488980); further: series mostly up to about 58 µM
Thyrotropin receptor (Homo sapiens), sequence (P16473 whole entry, looked up): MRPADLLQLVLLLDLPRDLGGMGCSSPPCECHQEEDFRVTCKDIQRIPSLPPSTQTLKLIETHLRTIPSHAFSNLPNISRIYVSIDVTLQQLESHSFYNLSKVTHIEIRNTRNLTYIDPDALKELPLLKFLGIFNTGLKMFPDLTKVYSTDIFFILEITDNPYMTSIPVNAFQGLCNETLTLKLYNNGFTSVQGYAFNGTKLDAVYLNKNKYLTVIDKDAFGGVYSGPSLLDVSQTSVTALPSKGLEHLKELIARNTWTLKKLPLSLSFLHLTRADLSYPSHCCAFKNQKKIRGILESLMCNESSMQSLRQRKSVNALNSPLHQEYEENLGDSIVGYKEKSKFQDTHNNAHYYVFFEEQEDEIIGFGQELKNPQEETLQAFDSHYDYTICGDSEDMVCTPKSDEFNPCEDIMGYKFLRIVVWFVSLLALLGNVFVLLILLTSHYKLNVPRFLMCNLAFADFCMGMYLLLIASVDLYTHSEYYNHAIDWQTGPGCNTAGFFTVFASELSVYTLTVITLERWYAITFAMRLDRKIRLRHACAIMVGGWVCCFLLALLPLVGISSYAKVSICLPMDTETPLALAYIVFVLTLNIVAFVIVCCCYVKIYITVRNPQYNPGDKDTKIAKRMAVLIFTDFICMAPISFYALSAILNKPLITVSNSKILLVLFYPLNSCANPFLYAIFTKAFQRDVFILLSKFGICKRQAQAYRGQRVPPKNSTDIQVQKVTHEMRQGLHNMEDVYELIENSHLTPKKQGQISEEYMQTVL
Summary of the method: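 Readout is cAMP by HTRF competition between cellular cAMP and cAMP-d2 for a cryptate-labelled antibody. Antagonism was assessed in TSHR-transfected HEK293 cells stimulated with 4 nM TSH (EC80, final) in the presence of RO 20-1724.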

[3] = biological target: D(1A) dopamine receptor (Homo sapiens) (UniProt P21728); test: HTS Assay for Allosteric Agonists of the Human D1 Dopamine Receptor: Primary Screen for Agonists (AID 488981)
D(1A) dopamine receptor (Homo sapiens), sequence (P21728 whole entry, looked up): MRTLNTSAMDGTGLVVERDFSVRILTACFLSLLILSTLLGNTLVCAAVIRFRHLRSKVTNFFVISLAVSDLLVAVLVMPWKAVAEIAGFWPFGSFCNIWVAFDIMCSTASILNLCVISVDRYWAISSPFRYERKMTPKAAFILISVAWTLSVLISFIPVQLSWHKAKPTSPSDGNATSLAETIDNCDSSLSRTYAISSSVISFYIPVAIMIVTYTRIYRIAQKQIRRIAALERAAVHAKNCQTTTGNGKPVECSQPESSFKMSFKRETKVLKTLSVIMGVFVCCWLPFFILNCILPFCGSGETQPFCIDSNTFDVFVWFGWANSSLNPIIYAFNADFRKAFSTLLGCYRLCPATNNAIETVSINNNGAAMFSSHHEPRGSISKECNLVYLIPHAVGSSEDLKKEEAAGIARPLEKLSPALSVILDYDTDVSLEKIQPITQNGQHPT
Summary of the method: (§1)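 Tetracycline-induced HEK293 T-REx cells force-coupled to calcium signalling were incubated overnight at 30 C and dye-loaded at room temperature. Calcium flux over 180 s after compound addition flagged agonists; a further 180 s read after EC20 dopamine flagged potentiators.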

[4] = biological target: D(1A) dopamine receptor (Homo sapiens) (UniProt P21728); test: HTS Assay for Allosteric Agonists of the Human D1 Dopamine Receptor: Primary Screen for Potentiators (AID 488982); further: potency means the concentration at half of the fitted maximal effect
Summary of the method: as §1

[5] = biological target: ATPase family AAA domain-containing protein 5 (Homo sapiens) (UniProt Q96QE3); test: Validation screen for small molecules that inhibit ELG1-dependent DNA repair in human embryonic kidney (HEK293T) cells expressing luciferase-tagged ELG1 (AID 493107);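 further: cells co-treated with the DNA-damaging agent 5-fluorouridine alongside compound; series mostly up to about 46 µM; inhibitors lower the ELG1-luciferase luminescence signal; nearly all actives have a fitted effect of over 70% in size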
Summary of the method: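 Luminescence from ONE-Glo, developed 30 min at room temperature, served as read-out of ELG1-luciferase levels. Beforehand, reporter HEK293T cells received 5-fluorouridine plus test compound for 16 hr at 37 °C.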

[6] = biological target: Thyrotropin-releasing hormone receptor (Homo sapiens) (UniProt P34981); test: qHTS for Small Molecule Agonists and Allosteric Enhancers of Human TRH Receptor: Validation Screen for Agonists (AID 493127;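 active means calcium activation more than 3 SD above the typical response in the agonist read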;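 further: intracellular calcium rise by fluo-8 fluorescence before TRH EC20 addition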); conditions: TRH receptor agonist cell assay; at 2 µM; stronger effect = higher value
Thyrotropin-releasing hormone receptor (Homo sapiens), sequence (P34981 whole entry, looked up): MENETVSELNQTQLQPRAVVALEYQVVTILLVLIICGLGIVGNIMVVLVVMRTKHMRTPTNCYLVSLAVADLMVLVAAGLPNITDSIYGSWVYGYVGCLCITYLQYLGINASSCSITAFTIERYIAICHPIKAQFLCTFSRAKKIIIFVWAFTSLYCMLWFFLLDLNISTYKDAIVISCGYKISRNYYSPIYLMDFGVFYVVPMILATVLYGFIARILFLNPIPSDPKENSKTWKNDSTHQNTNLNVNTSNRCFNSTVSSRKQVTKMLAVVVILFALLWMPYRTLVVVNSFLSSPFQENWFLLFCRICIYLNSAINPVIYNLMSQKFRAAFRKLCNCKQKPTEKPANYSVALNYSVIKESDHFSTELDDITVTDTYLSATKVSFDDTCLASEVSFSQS
Summary of the method: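 Cells 2000/well, 10% FCS, 18 h 33.5C/5% CO2 → fluo-8 Ca dye, RT 30 min–1.5 h → FDSS baseline 10 × 1 s → compound added → 230 cycles (1 s/cycle) agonist mode. TRH controls.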

[7] = Nrf2 qHTS screen for inhibitors: Validation (AID 493153; active means well fitted inhibition curve with a large enough effect in the main read-out, with a control signal flat, not every such curve was filed as active; further: potency means the concentration at half of the fitted maximal effect); conditions: Potency: luciferase luminescence; viability change: measured here: cytotoxicity max response
Summary of the method: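 Luminescence from an ARE-firefly luciferase reporter in A549 cells gives Nrf2 inhibition; an earlier CellTiter-Fluor fluorescent read flags cytotoxicity. Cells in 5% FBS OPTI-MEM received compound dilution series for 18-24 h at 37°C.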

[8] = qHTS for Inhibitors of Cell Surface uPA Generation: Validation Assay (AID 493164)
Summary of the method: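 RAW 264.7 cells (4000/well) were plated overnight, then exposed for 18 h at 37 C, 5% CO2 to compounds in a 7-point 1:5 titration (2.45 nM–38.3 uM final). Intracellular ATP was read by ATP-Lite luminescence.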

[9] = biological target: Galactokinase (Homo sapiens) (UniProt P51570); test: qHTS Validation Assay for Inhibitors of Human Galactokinase (GALK) (AID 493189)
Galactokinase (Homo sapiens), sequence (P51570 whole entry, looked up): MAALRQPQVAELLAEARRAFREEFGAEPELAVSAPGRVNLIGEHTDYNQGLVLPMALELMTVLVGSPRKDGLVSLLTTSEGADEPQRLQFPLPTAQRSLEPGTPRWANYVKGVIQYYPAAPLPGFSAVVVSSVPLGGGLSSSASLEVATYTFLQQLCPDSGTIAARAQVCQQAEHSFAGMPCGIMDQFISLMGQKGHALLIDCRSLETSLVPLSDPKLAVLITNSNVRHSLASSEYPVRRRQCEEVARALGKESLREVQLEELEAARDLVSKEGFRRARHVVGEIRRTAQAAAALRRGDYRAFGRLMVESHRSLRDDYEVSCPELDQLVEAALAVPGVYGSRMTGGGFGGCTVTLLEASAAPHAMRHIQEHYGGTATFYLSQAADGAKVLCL
Summary of the method: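 5 nM GALK / 100 uM galactose / 35 uM ATP, 20 mM HEPES pH8.0, 5 mM MgCl2, 60 mM NaCl, 1 mM DTT, 0.01% BSA (final). RT 1 h; Kinase-Glo Plus luminescence.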

[10] = Validation screen for small molecules that induce DNA re-replication in SW480 colon adenocarcinoma cells (AID 504364)
Summary of the method: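 250 cells/well; compound pinned in; 48 hr, 37 C, 5% CO2; Hoechst added, 40 min; nuclear fluorescence imaged, 405 ex / 500-530 em; re-replication scored as increase in high-intensity nuclei.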

[11] = biological target: Peptidyl-prolyl cis-trans isomerase NIMA-interacting 1 (Homo sapiens) (UniProt Q13526); test: qHTS Validation Assay to Find Inhibitors of Pin1 (AID 504536; active means well fitted inhibition curve with a large enough effect in the polarisation, with a control signal flat, not every such curve was filed as active; the % refers to the polarisation)
Peptidyl-prolyl cis-trans isomerase NIMA-interacting 1 (Homo sapiens), sequence (Q13526 whole entry, looked up): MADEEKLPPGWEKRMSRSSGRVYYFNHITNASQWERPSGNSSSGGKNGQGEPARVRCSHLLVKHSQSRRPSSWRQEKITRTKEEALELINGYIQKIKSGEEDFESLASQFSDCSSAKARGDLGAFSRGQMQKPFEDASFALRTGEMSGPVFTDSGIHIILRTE
Summary of the method: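 Fluorescence polarization competition: compounds (titration) displace HiFluor-488-labeled Pin1-1b peptide from Pin1 (0.3 uM final) in pH 7.5 HEPES buffer with DTT, 10 min at room temperature; %Activity normalized to no-enzyme wells, curves fitted.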

[12] = biological target: Phosphoglycerate kinase, glycosomal (Trypanosoma brucei brucei) (UniProt P07378); test: qHTS Validation Assay to Find Inhibitors of Phosphoglycerate Kinase (AID 504547)
Phosphoglycerate kinase, glycosomal (Trypanosoma brucei brucei), sequence (P07378 whole entry, looked up): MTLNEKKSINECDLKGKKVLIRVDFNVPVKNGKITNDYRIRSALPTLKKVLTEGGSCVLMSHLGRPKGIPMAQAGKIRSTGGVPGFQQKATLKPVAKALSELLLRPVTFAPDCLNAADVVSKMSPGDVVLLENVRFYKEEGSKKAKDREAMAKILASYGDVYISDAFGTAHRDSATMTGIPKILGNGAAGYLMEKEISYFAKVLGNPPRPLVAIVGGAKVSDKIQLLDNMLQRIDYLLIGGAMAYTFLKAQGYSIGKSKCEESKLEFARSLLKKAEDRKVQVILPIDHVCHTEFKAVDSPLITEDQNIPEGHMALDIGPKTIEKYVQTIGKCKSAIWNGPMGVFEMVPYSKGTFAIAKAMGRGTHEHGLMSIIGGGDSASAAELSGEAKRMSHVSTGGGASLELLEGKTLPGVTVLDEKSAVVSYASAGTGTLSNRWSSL
Summary of the method: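 Substrate/PGK mix plus compound; reaction started with GAPDH (100nM final) to form 1,3-BPG; 60 min RT; Kinase-Glo Plus 10 min; luminescence. TEA 100mM pH 7.6, MgCl2 5mM, Tween-20 0.01%.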

[13] = biological target: phosphoglycerate mutase (Leishmania major) (UniProt Q4Q090); test: qHTS Validation Assay to Find Inhibitors of Phosphoglycerate Mutase (AID 504548); conditions: Potency: inhibition qHTS;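 further: end-point luminescence from Kinase-GloPlus after the PGAM reaction; series mostly up to about 58 µM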
phosphoglycerate mutase (Leishmania major), sequence (Q4Q090 1-553): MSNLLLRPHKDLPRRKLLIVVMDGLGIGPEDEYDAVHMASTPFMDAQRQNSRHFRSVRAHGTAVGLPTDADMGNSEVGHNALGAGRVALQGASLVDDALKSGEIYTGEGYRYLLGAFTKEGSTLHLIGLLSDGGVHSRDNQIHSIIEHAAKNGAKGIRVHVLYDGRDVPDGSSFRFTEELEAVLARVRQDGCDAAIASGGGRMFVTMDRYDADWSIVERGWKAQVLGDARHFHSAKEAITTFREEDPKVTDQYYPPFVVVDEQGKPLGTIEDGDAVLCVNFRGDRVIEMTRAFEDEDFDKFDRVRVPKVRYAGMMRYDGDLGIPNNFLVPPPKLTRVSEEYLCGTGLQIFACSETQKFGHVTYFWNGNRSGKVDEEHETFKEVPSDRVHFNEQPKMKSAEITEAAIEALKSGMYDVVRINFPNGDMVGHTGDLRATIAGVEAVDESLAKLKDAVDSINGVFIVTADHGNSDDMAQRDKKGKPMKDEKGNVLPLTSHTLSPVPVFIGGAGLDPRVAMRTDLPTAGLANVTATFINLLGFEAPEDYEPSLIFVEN
Summary of the method: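 Inhibition of L. major PGAM was assessed by Kinase-GloPlus luminescence following a 45-minute room-temperature reaction with enzyme at 1.25nM final.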

[14] = biological target: Ubiquitin carboxyl-terminal hydrolase 1 (Homo sapiens) (UniProt O94782); test: Inhibitors of USP1/UAF1: Pilot qHTS (AID 504865);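 further: rhodamine fluorescence freed from ubiquitin-rhodamine substrate followed over time; top concentration of the series differs between compounds; nearly all actives have a fitted effect of over 35% in size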
Ubiquitin carboxyl-terminal hydrolase 1 (Homo sapiens), sequence (O94782 whole entry, looked up): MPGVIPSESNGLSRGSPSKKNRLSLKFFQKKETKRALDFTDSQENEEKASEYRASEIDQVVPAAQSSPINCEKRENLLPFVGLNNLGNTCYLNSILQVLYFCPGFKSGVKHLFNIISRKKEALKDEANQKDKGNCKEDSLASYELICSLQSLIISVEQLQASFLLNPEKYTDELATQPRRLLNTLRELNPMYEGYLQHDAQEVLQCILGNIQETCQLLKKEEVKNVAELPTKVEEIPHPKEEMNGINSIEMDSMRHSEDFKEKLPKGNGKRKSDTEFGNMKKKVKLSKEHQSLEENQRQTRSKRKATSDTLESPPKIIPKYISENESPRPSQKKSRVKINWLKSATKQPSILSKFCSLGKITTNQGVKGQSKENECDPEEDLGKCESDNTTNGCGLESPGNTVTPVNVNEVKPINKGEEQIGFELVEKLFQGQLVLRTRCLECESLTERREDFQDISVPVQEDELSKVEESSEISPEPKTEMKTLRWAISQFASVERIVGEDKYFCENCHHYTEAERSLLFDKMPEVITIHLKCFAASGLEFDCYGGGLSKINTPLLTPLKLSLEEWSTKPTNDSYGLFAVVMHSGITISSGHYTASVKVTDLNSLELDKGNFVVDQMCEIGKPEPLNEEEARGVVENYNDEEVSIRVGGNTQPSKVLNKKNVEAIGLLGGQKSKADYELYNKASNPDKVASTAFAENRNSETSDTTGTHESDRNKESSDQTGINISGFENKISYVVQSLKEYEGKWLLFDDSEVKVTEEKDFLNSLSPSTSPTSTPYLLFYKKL
Summary of the method: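 In 50mM HEPES pH 7.8 containing 0.5mM EDTA, 1mM TCEP, 0.1 mg/ml BSA and 0.01% Tween-20, 1nM USP1/UAF1 is exposed to compound for 15 min, then Ub-Rho (150nM final) is added and fluorescence is read over time.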

[15] = qHTS for Inhibitors of ATXN expression: Validation of Cytotoxic Assay (AID 588349)
Summary of the method: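 Read-out: ATP-based luminescence (CellTiter Glo) reflecting viability of HEK293 cells after 72 hr incubation at 37 degrees C with a concentration series of each compound.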

[16] = qHTS for Inhibitors of ATXN expression: Validation (AID 588378); further: series mostly up to about 57 µM; nearly all actives have a fitted effect of over 75% in size
Summary of the method: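 Compounds were pinned onto attached HEK293 cells carrying an ATXN2-firefly luciferase construct and incubated 24 hrs at 37 degrees C. Each well then received a fluorescent viability reagent followed by luciferase substrate for end-point luminescence.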

[17] = biological target: D(1A) dopamine receptor (Homo sapiens) (UniProt P21728); test: HTS Assay for Allosteric Agonists of the Human D1 Dopamine Receptor: Primary Screen for Antagonists (AID 488983);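 further: calcium flux response to an EC80 dopamine challenge measured with no-wash dye; nearly all actives have a fitted effect of over 65% in size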
Summary of the method: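 Cells are induced with tetracycline and incubated overnight at 30 C, then loaded with calcium dye for 30 to 90 minutes at room temperature. Compound addition is followed by a 180 s read, then an EC80 dopamine addition and another 180 s read.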

[18] = Validation screen for small molecules that induce genotoxicity in human embryonic kidney (HEK293T) cells expressing luciferase-tagged ELG1 (AID 493106)
Summary of the method: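 Luminescence from an ELG1-luciferase fusion serves as the read-out, rising when genetic stress elevates ELG1 protein. HEK293T reporter cells (2,000 per well) received 23 nL compound, incubated 16 hr at 37 °C, then ONE-Glo for 30 min at room temperature.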

Row | Compound | outcome [1] | outcome [2] | Potency [3] | Potency [4] | Potency [5] | activation [6] | Potency [7] | viability change [7] | outcome [8] | Potency [9] | Potency [10] | Potency [11] | Potency [12] | Potency [13] | Potency [14] | Potency [15] | Potency [16] | Potency [17] | Potency [18]
1 | NC(N)=N[C@@H](CCC(=O)O)C(=O)O | inactive | inactive | inactive | inactive | inactive | 0.0625% (inactive) | inactive | 6.59% | inactive | inactive | inactive | inactive | inactive | inactive | inactive | inactive | inactive | – | –
2 | O=C(O)C1=CCCNC1 | inactive | inactive | inactive | – | inactive | 0.875% (inactive) | inactive | 5.73% | inactive | inactive | inactive | inactive | inactive | inactive | inactive | inactive | inactive | inactive | inactive
3 | CC(N)(C(=O)O)c1ccc(C(=O)O)cc1 (centres undefined) | inactive | – | inactive | inactive | inactive | 1.12% (inactive) | inactive | 1.94% | inactive | inactive | inactive | – | inactive | – | – | inactive | inactive | inactive | inactive
4 | CCN(CC)CCOC(=O)c1cc(Cl)c(N)cc1OC | inactive | – | inactive | inactive | inactive | 1.5% (inactive) | inactive | 2.46% | inactive | inactive | inactive | inactive | – | inactive | inactive | inactive | inactive | inactive | –
5 | OCC1NCC(O)C(O)C1O (centres undefined) | inactive | – | inactive | inactive | inactive | 0.938% (inactive) | inactive | -2.29% | inactive | inactive | inactive | inactive | inactive | inactive | inactive | inactive | inactive | inactive | inactive
6 | O=[N+]([O-])c1cccc2c(Br)[nH]nc12 | inactive | – | inactive | inactive | – | -3.31% (inactive) | inactive | 2.48% | inactive | – | inactive | inactive | inactive | – | inactive | inactive | inactive | inactive | inactive
7 | NC(N)=[N+]1CCc2ccccc2C1 | inactive | inactive | inactive | – | inactive | -0.125% (inactive) | 16.4 µM (active) | 6.22% | inactive | inactive | inactive | inactive | inactive | inactive | inactive | inactive | inactive | – | inactive
8 | CC1C(=O)N(C)C(=O)c2nc[nH]c21 (centres undefined) | inactive | – | inactive | inactive | – | 1.25% (inactive) | inactive | -0.209% | inactive | inactive | inactive | inactive | inactive | inactive | – | inactive | inactive | inactive | inactive
9 | N=C(N)c1ccc(N)cc1 | inactive | – | inactive | inactive | inactive | -2.75% (inactive) | inactive | 3.63% | – | inactive | inactive | inactive | inactive | inactive | inactive | inactive | inactive | inactive | inactive
10 | CC(C)[C@H](NC(=O)OCc1ccccc1)C(=O)N[C@H](C=O)Cc1ccccc1 (Cbz-Val-Phe-aldehyde) | inactive | – | inactive | 2.06 µM (active) | inactive | 0.25% (inactive) | inactive | 13.7% | inactive | – | inactive | inactive | – | inactive | inactive | – | inactive | inactive | inactive
11 | Oc1cc2c(cc1O)C(c1ccccc1)CNCC2 (centres undefined) | inactive | inactive | inactive | – | inactive | 0.938% (inactive) | inactive | -2.55% | inactive | inactive | inactive | inactive | inactive | inactive | inactive | inactive | inactive | – | –
12 | COC(=O)C(N)Cc1ccc(Cl)cc1 (centres undefined) | inactive | – | inactive | inactive | – | -2.56% (inactive) | inactive | 9.57% | inactive | inactive | inactive | inactive | inactive | inactive | inactive | inactive | inactive | inactive | inactive
13 | C=CCN1CCc2c(cc(O)c(O)c2Cl)C(c2ccccc2)C1 (centres undefined) | inactive | inactive | – | inactive | inactive | -5.75% (inactive) | inactive | -2.43% | inactive | inactive | – | inactive | inactive | inactive | inactive | – | – | – | inactive
14 | O=C(OCCN1CCOCC1)C1(c2ccccc2)CCCCC1 | inactive | – | inactive | inactive | inactive | -4.62% (inactive) | inactive | -0.582% | inactive | – | inactive | inactive | inactive | inactive | inactive | inactive | inactive | inactive | inactive
15 | Nc1ncnc2c1c(-c1ccc(Oc3ccccc3)cc1)cn2C1CCCC1 | inactive | inactive | inactive | – | – | -5.06% (inactive) | – | – | inactive | inactive | – | inactive | inactive | – | inactive | – | – | – | inactive
16 | Nc1nc2ccc(Cl)cc2c2nc(-c3ccco3)nn12 | inactive | inactive | inactive | – | – | 0.25% (inactive) | – | – | inactive | inactive | inactive | inactive | – | – | inactive | inactive | inactive | – | –
